Data reported in PubChem BioAssay AID376 (PDSP, 2006).
Screen size: about 2,000 compounds; about 250 (12%) were called active. This excerpt belongs to a sample that is enriched for actives. Values without a mark were called inactive. Rule as the data show it: active = hERG blockade below about -20% or above about 20%; inactive = in between.

Each molecule was assayed against Voltage-gated inwardly rectifying potassium channel KCNH2 (Homo sapiens) (UniProt Q12809) (assay: KCNH2 potassium channel function modulators, cell-based (AID 376;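 also: 0% = buffer alone and 100% = reference blocker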)). Details: hERG-expressing cells, channel activity single-concentration screen; concentration not given here.
Sequence of Voltage-gated inwardly rectifying potassium channel KCNH2 (Homo sapiens) (Q12809 whole entry, looked up): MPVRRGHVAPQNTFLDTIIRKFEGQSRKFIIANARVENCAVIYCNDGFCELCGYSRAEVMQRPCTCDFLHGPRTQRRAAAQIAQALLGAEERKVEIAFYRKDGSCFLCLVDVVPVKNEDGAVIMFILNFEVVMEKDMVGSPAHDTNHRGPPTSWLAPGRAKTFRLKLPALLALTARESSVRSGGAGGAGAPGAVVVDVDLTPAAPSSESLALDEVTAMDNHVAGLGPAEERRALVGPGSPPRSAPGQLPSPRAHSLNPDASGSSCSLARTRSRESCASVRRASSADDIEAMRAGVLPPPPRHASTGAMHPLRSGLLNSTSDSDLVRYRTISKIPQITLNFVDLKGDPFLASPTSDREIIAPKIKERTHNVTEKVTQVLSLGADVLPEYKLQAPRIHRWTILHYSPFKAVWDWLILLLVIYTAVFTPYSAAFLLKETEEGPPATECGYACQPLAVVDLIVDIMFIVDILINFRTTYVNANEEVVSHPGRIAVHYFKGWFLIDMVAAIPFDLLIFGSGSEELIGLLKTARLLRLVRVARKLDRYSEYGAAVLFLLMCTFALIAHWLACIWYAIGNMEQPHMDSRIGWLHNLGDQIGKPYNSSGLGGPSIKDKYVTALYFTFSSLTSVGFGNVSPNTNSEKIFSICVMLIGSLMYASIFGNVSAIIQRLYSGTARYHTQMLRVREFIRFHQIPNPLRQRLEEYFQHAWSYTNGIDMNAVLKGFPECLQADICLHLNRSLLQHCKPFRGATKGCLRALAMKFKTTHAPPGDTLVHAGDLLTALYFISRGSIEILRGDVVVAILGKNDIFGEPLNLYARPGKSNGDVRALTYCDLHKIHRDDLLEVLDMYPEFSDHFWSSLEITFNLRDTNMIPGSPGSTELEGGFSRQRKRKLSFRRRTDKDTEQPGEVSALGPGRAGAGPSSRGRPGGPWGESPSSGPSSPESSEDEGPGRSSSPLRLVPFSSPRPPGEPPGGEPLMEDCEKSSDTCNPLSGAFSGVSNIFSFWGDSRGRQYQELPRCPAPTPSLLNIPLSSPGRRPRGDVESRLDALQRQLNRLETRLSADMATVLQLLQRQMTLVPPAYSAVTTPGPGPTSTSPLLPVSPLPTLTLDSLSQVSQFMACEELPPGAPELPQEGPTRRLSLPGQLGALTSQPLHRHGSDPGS

Structure (SMILES)	hERG blockade
CN(C)CCCn1c2c3ccccc3ccc2c2oc(=O)c3ccccc3c21	122% (active)
CN1CCN(Cc2nc3cccc4c3c([n+]2[O-])-c2ccccc2-4)CC1	39.2% (active)
Nc1cccc2nsnc12	-4.23%
Oc1ccc2ccccc2c1Cc1c(O)ccc2ccccc12	8.8%
CC(CO)(CO)N=Cc1cc(I)cc(I)c1O	5%
O=C(O)CC[P+](c1ccccc1)(c1ccccc1)c1ccccc1	19.1%
CC(=N[O-])C(C)=N[O-].CC(=N[O-])C(C)=N[O-].CC(=N[O-])C(C)=N[O-].CC(=N[O-])C(C)=N[O-].[CH3-].[CH3-].[Co].[Co]	11.4%
O=C(O)CC(Cc1ccccc1)C(=O)O (stereo not drawn)	6.37%
CCC(C)(C)c1ccc(Oc2cccc(C(=O)O)c2)cc1	-10.7%
OCCNc1ncnc2nc[nH]c12	3.32%
Nc1nc(SCC(=O)O)[nH]c(=O)c1N	5.23%
Cn1c(=O)c2c(ncn2CN2CCN(Cn3cnc4c3c(=O)n(C)c(=O)n4C)CC2)n(C)c1=O	0.775%
CC(C)=CCNc1ncnc2nc[nH]c12	-6.5%
Cc1cc2c(=O)[nH]c(N)nc2nc1C	-6.54%
S=c1nc(-c2nc(=S)[nH]c3c2CCCCCCCCCC3)c2c([nH]1)CCCCCCCCCC2	0.0358%
CC(N)(Cc1c[nH]c2ccccc12)C(=O)O (stereo not drawn)	-24.5% (active)
c1cncc(CSc2ncnc3nc[nH]c23)c1	-11.9%
Nc1cc2c(nc3c4ccccc4c(N)cc3[n+]2-c2cccc3ccccc23)c2ccccc12 (tested in a mixture with another compound)	51.9% (active)
[N-]=[N+]=Nc1ccccc1-c1ccccc1[N+](=O)[O-]	-19.7%
Nc1ccc(S(=O)(=O)c2ccc(NC(=O)c3cccnc3)cc2)cc1	12.7%
c1ccc2c(CSCc3cccc4ccccc34)cccc2c1	13.9%
O=C(CON1C(=O)c2ccccc2C1=O)c1ccccc1	13.2%
Cc1n[nH]c2ccccc2c1=O	-1.27%
CN(CCc1ccccn1)c1ccc2c(c1)C(=O)c1ccccc1-2	75.4% (active)
CN(C)CCn1c(CO)nc2c1c(=O)n(C)c(=O)n2C	-1.57%
O=C1CSC2(CCN(CCCN3c4ccccc4Sc4ccc(Cl)cc43)CC2)N1	10.1%
O=[N+]([O-])c1ccc(C(Nc2ccccc2)c2ccc3cccnc3c2O)cc1 (stereo not drawn)	11.2%
CN(C)Cc1cc(C(F)(F)F)ccc1C(O)(c1ccccc1)c1ccccc1	21.7% (active)
